PubChem BioAssay AID1159580 (chemical genetic matrix, 2015)
The campaign covered roughly 5,500 compounds. About 2,000 (36%) were called active. Roughly 18% stayed inconclusive and do not appear here. Rule as the data show it: active = normalized growth mostly below about 0.91 (no sharp cut-off); inconclusive = no clear call, values can overlap the other calls; inactive = mostly above about 0.92. Some of the results follow.

Experiment: chemical genetic growth profiling, strain panel (AID 1159580);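 also: tested at 20 µM; growth read once vehicle control cultures reached saturation at 30 °C; 1 = growth at the plate median or of vehicle wells; lower values mean less growth of the strain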
Conditions: S. cerevisiae deletion strains, growth OD
[1] = locus YHR030C, strain SLT2, hits give low values
[2] = locus YHR079C, strain IRE1, hits give low values
[3] = locus YJL095W, strain BCK1, hits give low values
[4] = locus YJR066W, strain TOR1, hits give low values
[5] = locus YLR113W, strain HOG1, hits give low values
[6] = locus YNL183C, strain NPR1, hits give low values
[7] = locus YOR231W, strain MKK1, hits give low values
[8] = locus YPL256C, strain CLN2, hits give low values

Measured: normalized growth

COc1ccc(-c2cc(=O)c3c(O)cc(OC)cc3o2)cc1
inactive: [1] 0.924 | [2] 0.925 | [3] 0.931 | [4] 0.874 | [5] 0.905 | [6] 0.887 | [7] 0.919 | [8] 0.94

COc1ccc(-c2cc(=O)c3c(OC)c(OC)c(OC)cc3o2)cc1OC
inactive: [1] 1.03 | [2] 1.02 | [3] 0.974 | [4] 0.99 | [5] 0.968 | [6] 0.936 | [7] 1.02 | [8] 1
